{"source": "PubChem BioAssay AID1159580", "about": "(chemical genetic matrix, 2015)", "assay": "chemical genetic growth profiling, strain panel (AID 1159580);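 also: tested at 20 µM; growth read once vehicle control cultures reached saturation at 30 °C; 1 = growth at the plate median or of vehicle wells; lower values mean less growth of the strain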", "settings": "S. cerevisiae deletion strains, growth OD", "note": "The whole screen tested about 5,500 compounds, of which about 2,000 (36%) were called active. Inconclusive results (about 18%) are left out. The list shows a part of the results. Values without a mark were called inactive. Rule as the data show it: active = normalized growth mostly below about 0.91 (no sharp cut-off); inconclusive = no clear call, values can overlap the other calls; inactive = mostly above about 0.92.", "data": [{"smiles": "Nc1ccc(C(=O)Oc2ccccc2)c(O)c1", "values": [{"measurement": "normalized growth", "setting": "locus YJR043C, strain POL32, active compounds read low", "result": 0.932}, {"measurement": "normalized growth", "setting": "locus YJR066W, strain TOR1, active compounds read low", "result": 0.893}, {"measurement": "normalized growth", "setting": "locus YJR075W, strain HOC1, active compounds read low", "result": "0.84 (active)"}, {"measurement": "normalized growth", "setting": "locus YKL009W, strain mrt4, active compounds read low", "result": 0.894}, {"measurement": "normalized growth", "setting": "locus YKL068W, active compounds read low", "result": "0.93 (active)"}, {"measurement": "normalized growth", "setting": "locus YKL085W, strain MDH1 (second series), active compounds read low", "result": "0.914 (active)"}, {"measurement": "normalized growth", "setting": "locus YKL085W, strain MDH1, active compounds read low", "result": "0.914 (active)"}, {"measurement": "normalized growth", "setting": "locus YKL160W, strain elf1, active compounds read low", "result": 0.942}, {"measurement": "normalized growth", "setting": "locus YKL190W, strain CNB1, active compounds read low", "result": 0.939}, {"measurement": "normalized growth", "setting": "locus YKR001C, strain vps1, active compounds read low", "result": "0.672 (active)"}, {"measurement": "normalized growth", "setting": "locus YKR026C, strain gcn3, active compounds read low", "result": "0.896 (active)"}, {"measurement": "normalized growth", "setting": "locus YKR091W, strain srl3, active compounds read low", "result": 0.948}, {"measurement": "normalized growth", "setting": "locus YLL001W, strain dnm1, active compounds read low", "result": 0.951}, {"measurement": "normalized growth", "setting": "locus YLL026W, active compounds read low", "result": 0.943}, {"measurement": "normalized growth", "setting": "locus YLL041C, strain sdh2, active compounds read low", "result": 0.929}, {"measurement": "normalized growth", "setting": "locus YLR027C, strain aat2, active compounds read low", "result": 0.927}, {"measurement": "normalized growth", "setting": "locus YLR039C, strain RIC1, active compounds read low", "result": "0.346 (active)"}, {"measurement": "normalized growth", "setting": "locus YLR058C, strain SHM2, active compounds read low", "result": 0.909}, {"measurement": "normalized growth", "setting": "locus YLR102C, strain apc9, active compounds read low", "result": "0.917 (active)"}, {"measurement": "normalized growth", "setting": "locus YLR113W, strain HOG1, active compounds read low", "result": 0.862}, {"measurement": "normalized growth", "setting": "locus YLR221C, strain rsa3, active compounds read low", "result": 0.932}, {"measurement": "normalized growth", "setting": "locus YLR258W, strain gsy2, active compounds read low", "result": 0.948}, {"measurement": "normalized growth", "setting": "locus YLR262C, strain YPT6 (second series), active compounds read low", "result": "0.558 (active)"}, {"measurement": "normalized growth", "setting": "locus YLR262C, strain YPT6, active compounds read low", "result": "0.352 (active)"}, {"measurement": "normalized growth", "setting": "locus YLR268W, strain sec22, active compounds read low", "result": "0.861 (active)"}, {"measurement": "normalized growth", "setting": "locus YLR320W, strain mms22, active compounds read low", "result": "0.797 (active)"}, {"measurement": "normalized growth", "setting": "locus YLR330W, strain CHS5, active compounds read low", "result": "0.876 (active)"}, {"measurement": "normalized growth", "setting": "locus YLR342W, strain FKS1 (second series), active compounds read low", "result": "0.662 (active)"}, {"measurement": "normalized growth", "setting": "locus YLR342W, strain FKS1, active compounds read low", "result": 0.915}, {"measurement": "normalized growth", "setting": "locus YLR357W, strain rsc2, active compounds read low", "result": 0.919}, {"measurement": "normalized growth", "setting": "locus YLR370C, strain arc18, active compounds read low", "result": 0.927}, {"measurement": "normalized growth", "setting": "locus YLR371W, strain rom2, active compounds read low", "result": "0.77 (active)"}, {"measurement": "normalized growth", "setting": "locus YLR384C, strain iki3, active compounds read low", "result": 0.962}, {"measurement": "normalized growth", "setting": "locus YLR418C, strain cdc73, active compounds read low", "result": "0.453 (active)"}, {"measurement": "normalized growth", "setting": "locus YML016C, strain PPZ1, active compounds read low", "result": 0.924}, {"measurement": "normalized growth", "setting": "locus YML032C, strain rad52, active compounds read low", "result": "0.774 (active)"}, {"measurement": "normalized growth", "setting": "locus YML120C, strain ndi1, active compounds read low", "result": "0.904 (active)"}, {"measurement": "normalized growth", "setting": "locus YML124C, strain tub3, active compounds read low", "result": "0.904 (active)"}, {"measurement": "normalized growth", "setting": "locus YMR058W, strain fet3, active compounds read low", "result": 0.929}, {"measurement": "normalized growth", "setting": "locus YMR078C, strain ctf18, active compounds read low", "result": "0.861 (active)"}, {"measurement": "normalized growth", "setting": "locus YMR125W, strain sto1, active compounds read low", "result": 0.942}, {"measurement": "normalized growth", "setting": "locus YMR129W, active compounds read low", "result": 0.946}, {"measurement": "normalized growth", "setting": "locus YMR205C, strain PFK2, active compounds read low", "result": "0.861 (active)"}, {"measurement": "normalized growth", "setting": "locus YMR223W, strain ubp8, active compounds read low", "result": "0.825 (active)"}, {"measurement": "normalized growth", "setting": "locus YMR231W, strain pep5, active compounds read low", "result": 0.983}, {"measurement": "normalized growth", "setting": "locus YMR307W, strain GAS1, active compounds read low", "result": "0.402 (active)"}, {"measurement": "normalized growth", "setting": "locus YNL067W, strain RPL9B, active compounds read low", "result": 0.867}, {"measurement": "normalized growth", "setting": "locus YNL071W, strain lat1, active compounds read low", "result": "0.786 (active)"}, {"measurement": "normalized growth", "setting": "locus YNL128W, strain TEP1, active compounds read low", "result": 0.905}, {"measurement": "normalized growth", "setting": "locus YNL153C, strain GIM3, active compounds read low", "result": 0.905}, {"measurement": "normalized growth", "setting": "locus YNL183C, strain NPR1, active compounds read low", "result": 0.859}, {"measurement": "normalized growth", "setting": "locus YNL209W, strain ssb2, active compounds read low", "result": 0.955}, {"measurement": "normalized growth", "setting": "locus YNL233W, strain BNI4, active compounds read low", "result": "0.788 (active)"}, {"measurement": "normalized growth", "setting": "locus YNL248C, strain rpa49, active compounds read low", "result": 0.923}, {"measurement": "normalized growth", "setting": "locus YNL250W, strain rad50, active compounds read low", "result": 0.95}, {"measurement": "normalized growth", "setting": "locus YNL271C, strain bni1, active compounds read low", "result": "0.918 (active)"}, {"measurement": "normalized growth", "setting": "locus YNL298W, strain CLA4, active compounds read low", "result": "0.908 (active)"}, {"measurement": "normalized growth", "setting": "locus YNL307C, strain MCK1, active compounds read low", "result": "0.323 (active)"}, {"measurement": "normalized growth", "setting": "locus YNL322C, strain KRE1 (second series), active compounds read low", "result": 0.942}, {"measurement": "normalized growth", "setting": "locus YNR049C, strain mso1, active compounds read low", "result": 0.933}, {"measurement": "normalized growth", "setting": "locus YNR052C, strain pop2, active compounds read low", "result": "0.883 (active)"}, {"measurement": "normalized growth", "setting": "locus YOL012C, strain htz1", "result": 1.98}, {"measurement": "normalized growth", "setting": "locus YOL147C, strain pex11, active compounds read low", "result": "0.767 (active)"}, {"measurement": "normalized growth", "setting": "locus YOR001W, strain rrp6, active compounds read low", "result": 0.92}, {"measurement": "normalized growth", "setting": "locus YOR061W, strain CKA2, active compounds read low", "result": 0.928}, {"measurement": "normalized growth", "setting": "locus YOR069W, strain VPS5, active compounds read low", "result": 0.95}, {"measurement": "normalized growth", "setting": "locus YOR070C, strain gyp1, active compounds read low", "result": 0.937}, {"measurement": "normalized growth", "setting": "locus YOR080W, strain dia2, active compounds read low", "result": 0.961}, {"measurement": "normalized growth", "setting": "locus YOR083W, strain WHI5, active compounds read low", "result": 0.93}, {"measurement": "normalized growth", "setting": "locus YOR106W, strain vam3, active compounds read low", "result": 0.878}, {"measurement": "normalized growth", "setting": "locus YOR136W, strain idh2, active compounds read low", "result": "0.919 (active)"}, {"measurement": "normalized growth", "setting": "locus YOR144C, strain elg1, active compounds read low", "result": "0.888 (active)"}, {"measurement": "normalized growth", "setting": "locus YOR184W, strain ser1, active compounds read low", "result": "0.504 (active)"}, {"measurement": "normalized growth", "setting": "locus YOR231W, strain MKK1, active compounds read low", "result": 0.923}, {"measurement": "normalized growth", "setting": "locus YOR265W, strain rbl2, active compounds read low", "result": 0.931}, {"measurement": "normalized growth", "setting": "locus YOR270C, strain vph1, active compounds read low", "result": "0.732 (active)"}, {"measurement": "normalized growth", "setting": "locus YOR290C, strain snf2, active compounds read low", "result": 0.885}, {"measurement": "normalized growth", "setting": "locus YOR316C, strain cot1, active compounds read low", "result": "0.918 (active)"}, {"measurement": "normalized growth", "setting": "locus YPL051W, strain arl3, active compounds read low", "result": 0.938}, {"measurement": "normalized growth", "setting": "locus YPL078C, strain atp4, active compounds read low", "result": 0.929}, {"measurement": "normalized growth", "setting": "locus YPL106C, strain sse1, active compounds read low", "result": 0.965}, {"measurement": "normalized growth", "setting": "locus YPL240C, strain hsp82, active compounds read low", "result": 0.953}, {"measurement": "normalized growth", "setting": "locus YPL256C, strain CLN2, active compounds read low", "result": 0.904}, {"measurement": "normalized growth", "setting": "locus YPR119W, strain clb2, active compounds read low", "result": "0.91 (active)"}, {"measurement": "normalized growth", "setting": "locus YPR141C, strain kar3, active compounds read low", "result": "0.896 (active)"}, {"measurement": "normalized growth", "setting": "locus YPR163C, strain tif3, active compounds read low", "result": "0.71 (active)"}, {"measurement": "normalized growth", "setting": "locus YPR167C, strain met16, active compounds read low", "result": "0.885 (active)"}, {"measurement": "normalized growth", "setting": "strain wtn01, active compounds read low", "result": "0.751 (active)"}]}]}
